According to PubChem BioAssay AID686978 (National Center for Advancing Translational Sciences (NCATS), 2013):
Screen size: about 420,000 compounds; about 64,000 (15%) were called active. Inconclusive results (about 27%) are left out. Calls follow the shape of the dose curve; as a rule, active = well fitted inhibition curve with a large enough effect; inconclusive = small, poorly fitted or top-dose-only effect; inactive = flat fitted curve, though single readings scatter. A selection follows. A call without a number means that no potency is given here.
Potency is read from the fitted curve at half-maximal effect.

Experiment: qHTS for Inhibitors of human tyrosyl-DNA phosphodiesterase 1 (TDP1): qHTS in cells in absence of CPT; also: nearly all actives have a fitted effect of over 55% in size
Conditions: DT40 Tdp1-/- hTDP1 cells, no CPT, ATP luminescence, 48 h; activity change, negative = growth inhibition: at 46.2 µM (top of the series)
In short: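 Growth kinetics read by CellTiter-Glo luminescence after ≥48 hr at 37 °C. Cells: DT40 Tdp1-/- stably carrying human TDP1, 400 per well, compound exposure in the absence of CPT (DMSO vehicle).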
In the case of `N#C/C(=C(/O)COC(=O)COc1ccc(Cl)cc1)c1nc2ccccc2[nH]1`, the Potency is reported as 4.61 µM (active). With `COc1ccc(-c2onc3ccc(C(C)=O)cc23)cc1` the Potency was “inactive”. For `CCCOc1ccc(F)cc1-c1cc(C(=O)Nc2ccc(F)c(Cl)c2)[nH]n1`, the Potency was 16.4 µM (active). With `CCN(CC(=O)Nc1ccc(NC(C)=O)cc1)C(=O)C1CC(=O)N(Cc2ccc(C)cc2)C1` (configuration not stated) the Potency was “inactive”. With `C=CCn1c(SCC(=O)CC(=O)OCC)nc2cc(C(=O)N3CCC(C(N)=O)CC3)ccc2c1=O` the Potency was “inactive”. In the case of `O=C(Nc1ccccc1)OCc1cn(-c2ccc(Cl)cc2)nn1`, the Potency is reported as “inactive”. With `Cc1c(-c2cccc(Cl)c2)nc2ccccc2c1C(=O)OCC(=O)N(C)C1CCS(=O)(=O)C1` (configuration not stated) the Potency was “inactive”. With `CN(Cc1cccc2ncccc12)C(=O)CC1C(=O)NCCN1Cc1ccc(F)cc1` (configuration not stated) the Potency was “inactive”. With `CCSc1nnc(NC(=O)Cc2ccccc2OC)s1` the Potency was “inactive”. For `O=S(=O)(c1ccccc1)c1nc(-c2ccccc2F)oc1NCc1cccnc1`, the Potency was “inactive”. For `C=CCn1c(Cn2nnc3ccccc32)nnc1SCC(=O)N/N=C/c1cc(Br)cc(OC)c1O`, the Potency was “inactive”. With `CC1(C(=O)NS(=O)(=O)c2ccc(Cl)cc2)CCN1C(=O)CC1CCCC1` (configuration not stated) the Potency was “inactive”. In the case of `COC(=O)c1[nH]c2ccc(Br)cc2c1NC(=O)Oc1ccccc1`, the Potency is reported as “inactive”. With `O=C1NN(c2ccccc2)C(=O)/C1=C/c1ccc(-c2cccc(C(=O)O)c2)o1` the Potency was “inactive”. For `O=C(NCc1ccccc1)C1CNCC(C(=O)NCc2ccccc2)C1` (configuration not stated), the Potency was “inactive”. With `CCCCNc1nc2c(c(=O)n(C)c(=O)n2C)n1Cc1cccc(OC)c1` the Potency was 1.84 µM (active). For `CCN(CC)CCCC(C)Nc1ccnc2cc(Cl)ccc12` (configuration not stated), the Potency was 0.794 µM (active). With `COc1ccccc1N1CCN(CC(=O)NCCc2ccc(S(N)(=O)=O)cc2)CC1` the Potency was “inactive”. For `COc1cccc(N=c2oc3c(C)ncc(CO)c3cc2C(N)=O)c1`, the Potency was “inactive”. In the case of `CCN(CC(=O)Nc1c(F)cccc1F)C(=O)c1ccc(S(=O)(=O)N2CCCCC2)cc1`, the Potency is reported as “inactive”. In the case of `Cc1ccc(NS(=O)(=O)c2ccc(N/N=C/c3ccccc3OCC(=O)O)c([N+](=O)[O-])c2)c(C)c1`, the Potency is reported as “inactive”. In the case of `COc1ccc(OC)c(NC(=O)C2CCN(S(=O)(=O)c3ccc(C)cc3)CC2)c1`, the Potency is reported as “inactive”. With `C=CCNC(=O)c1ccccc1SCc1c(C)noc1C` the Potency was “inactive”. In the case of `Cc1nc2cc(NC(=O)CSc3nc4c(C)cccc4cc3C#N)ccc2s1`, the Potency is reported as “inactive”. For `C[C@H]1CN([C@@H](C)CO)C(=O)Cc2cc(NS(C)(=O)=O)ccc2O[C@@H]1CN(C)CC1CC1`, the Potency was “inactive”. For `CC1CCN(S(=O)(=O)c2ccc3c(c2)n(C)c(=O)n3C)CC1`, the Potency was “inactive”. For `CC(=O)Nc1ccc(C(=O)CSc2nnc(Cc3ccccc3)o2)cc1`, the Potency was “inactive”. For `COC(=O)c1ccccc1NC(=O)C1CCN(C(=O)N2CCOc3ccccc32)CC1`, the Potency was 23.1 µM (active). For `O=C(CSC1=NCCS1)Nc1nc(-c2ccccc2)cs1`, the Potency was “inactive”. For `COc1ccc([C@H]2CC(=O)C=C(/C=C/c3ccccc3)C2)cc1`, the Potency was “inactive”. In the case of `COc1cccc(-c2nnc(NC(=O)c3ccc(S(=O)(=O)N(CC(C)C)CC(C)C)cc3)o2)c1`, the Potency is reported as 4.61 µM (active). With `O=C(c1cc(-c2cccc(O)c2)on1)N1CCc2ccccc2C1` the Potency was “inactive”. For `C=C1C=C(C(F)F)n2ncc(C(=O)NCCc3ccccc3OC)c2N1`, the Potency was 17.8 µM (active). In the case of `Cc1ccc(-n2nc(-c3ccco3)cc2C(=O)NCc2cccnc2)cc1`, the Potency is reported as 18.4 µM (active). With `CCN(CC)CCCN1C(=O)C(=O)/C(=C(/O)c2c(C)nc3ccccn23)C1c1ccc(C)o1` (configuration not stated) the Potency was “inactive”. In the case of `CC1(C)CC(=O)C=C(c2ccccc2CO)C1=O`, the Potency is reported as “inactive”. With `Cc1cc(-n2nc(C)cc2C)n2nc(C)c(-c3ccccc3)c2n1` the Potency was “inactive”. For `C=CCn1c(SCC(=O)NC)nnc1C12CC3CC(CC(C3)C1)C2`, the Potency was “inactive”. For `COc1ccccc1CN(C)c1nnnn1-c1ccccc1`, the Potency was “inactive”. In the case of `Nc1nonc1-c1nc2ccccc2n1CCC(=O)O`, the Potency is reported as “inactive”. For `COc1cc(OC)cc(C(=O)Nc2ccc(-c3nc4ccccc4o3)c(O)c2)c1`, the Potency was 16.4 µM (active). For `Cc1ccc2nc(NC(=O)c3nc(SCc4ccccc4F)ncc3Cl)sc2c1`, the Potency was “inactive”. With `CCOc1ccccc1N(C)C(=O)c1cc2c(s1)-c1ccccc1OC2` the Potency was 16.4 µM (active). With `O=C(N/N=C/c1ccccc1O)/C(=C/c1ccccc1)CCO` the Potency was 5.17 µM (active). In the case of `NC(=O)CSc1nnc(NC(=O)c2ccc3ccccc3c2)s1`, the Potency is reported as “inactive”. For `CC(C)(C)NC(=O)C(c1ccncc1)N(C(=O)CNC(=O)c1ccco1)c1ccc2c(c1)OCO2` (configuration not stated), the Potency was “inactive”. With `COc1ccccc1N1CCN(CC(=O)NC(=O)NCc2ccco2)CC1` the Potency was “inactive”. With `Cc1ccc(CCN2CC(C(=O)O)CC2=O)cc1` (configuration not stated) the Potency was “inactive”. With `CCCCn1nnnc1C(c1cccc(OC)c1OC)N1CCN(C/C=C/c2ccccc2)CC1` (configuration not stated) the Potency was 20.6 µM (active). In the case of `O=C(COC(=O)CCCSc1nc2ccccc2[nH]1)Nc1ccc(Oc2ccccc2)cc1`, the Potency is reported as “inactive”. In the case of `CCC(=O)NCCc1nc2ccccc2n1CC`, the Potency is reported as “inactive”. For `Cc1ccc(NC(=O)Cn2sc3ccccc3c2=O)cc1`, the Potency was 4.61 µM (active).
